BoNT-F LC inh: inhibitors of Botulinum neurotoxin F light chain protease | inhibition, % at 10 µM | AID 588497 | actives 0.22% (n = 360,000) | Multiplex microsphere protease cleavage assay, flow cytometry; in the data active = inhibition above about 35%, passing the limit was not always enough; inconclusive = no clear call, values can overlap the other calls; note: plate controls were buffer without enzyme for full effect and enzyme alone for no effect
Vc quorum ag: quorum light induction in luxS cqsA deficient V. cholerae; V. cholerae BH1578 lux reporter, luminescence, 6 h; activation, % at 18.7 µM; actives 0.16% (n = 350,000); in the data active = activation mostly above about 9.7%, no sharp cut-off; inconclusive = no clear call, values can overlap the other calls; inactive = mostly below about 3.7%
BJeLR viability: kills HRASV12-expressing BJeLR cells; actives 0.17% (n = 300,000); inhibition, % (test concentration not listed); BJeLR (HRASV12) viability, CellTiter-Glo ATP luminescence, 48 h; in the data active = inhibition above about 50%; inconclusive = no clear call, values can overlap the other calls
Anthrax LF prot: blocks Bacillus anthracis lethal factor protease. AID 588501. multiplex microsphere protease cleavage assay, LF. inhibition, % at 10 µM. P15917. actives 0.12% (n = 360,000); note: plate controls were buffer without enzyme for full effect and enzyme alone for no effect
Autofluor counter: compound fluorescence in toxin protease inhibitor counterscreen; compound autofluorescence counterscreen, microsphere flow cytometry; stronger effect = higher value; actives 3.1% (n = 360,000); AID 624483; fluorescence intensity (test concentration not listed); in the data active = fluorescence intensity above about 16000; inconclusive = no clear call, values can overlap the other calls
BoNT-A LC inh2: blocks Botulinum neurotoxin A light chain protease; multiplex microsphere protease substrate cleavage, flow cytometry; AID 588499; actives 0.17% (n = 360,000); inhibition, % at 10 µM; note: plate controls were buffer without enzyme for full effect and enzyme alone for no effect
* marks the source's active call; other numbers are inactive results; i = inactive; u = inconclusive; x = no result given. Sampled rows, rich in hits. Any-hit rate of the full collection: about 3.7%. Cut-off read from the data, not from the text of the source, unless noted: active = inhibition above about 30%; inconclusive = no clear call, values can overlap the other calls; inactive = below that.

SMILES	BoNT-F LC inh	Vc quorum ag	BJeLR viability	Anthrax LF prot	Autofluor counter	BoNT-A LC inh2
CC(=O)c1ccc(OC(=O)COc2ccccc2Cl)cc1	u	i	-1	-115	32253*	-126
CC(NC(=O)COC(=O)c1ccc2c(=O)n3c(nc2c1)CCCCC3)c1ccc(F)cc1 (stereo not drawn)	2	i	x	-6	3971	0
O=[N+]([O-])c1ccccc1N/N=C\c1ccccc1F	u	0	8	-12	4432	-2
Cc1ccc(F)cc1C(=O)N1CCCCC1c1cc(C(=O)Nc2ccc(F)c(Cl)c2)no1 (stereo not drawn)	-4	i	x	6	3485	0
O=c1c(-c2ccc(Oc3ccccc3)cc2)[n+]([O-])c2ccccc2n1OCc1ccccn1	-5	0	4	-16	9164	-1
CCCc1nn(C)c2c(=O)[nH]c(-c3cc(S(=O)(=O)N(CCO)CCO)ccc3OCC)nc12	-5	-2	2	-2	4603	0
CC1CN(C(=O)c2cccc(C(=O)N3CC(C)OC(C)C3)c2)CC(C)O1 (stereo not drawn)	-1	0	-2	1	2705	0
CC[C@@]1(O)C(=O)OCc2c1cc1n(c2=O)Cc2cc3c(NC(=O)CN)cccc3nc2-1	-6	i	93*	-9	3548	1
CN(Cc1cccc(C(F)(F)F)c1)C(=O)[C@H]1O[C@@H](n2ccc(N)nc2=O)[C@H](O)[C@@H]1O	0	x	x	1	5880	0
O=C1CSc2ccc(C(=O)N3CCN(c4ccccn4)CC3)cc2N1	-7	i	0	-2	25914*	u
Cc1ccccc1-n1c(SCC(=O)N2CCC(C(=O)O)CC2)nnc1-c1ccncc1	4	0	-3	2	4070	0
CCOC(=O)C1CCCN(C(=O)c2oc3ccccc3c2C)CC1 (stereo not drawn)	-7	-2	x	-5	4176	-1
Cc1cc(C)nc(N2N=C(C(C)(C)C)CC2=O)n1	-2	i	-8	2	23425*	u
Cc1nn(Cc2ccccc2)c(Cl)c1C(=O)NCCc1ccccc1	-4	1	-2	-2	2109	0
Cc1ccc(-n2c(C)cc(/C=N/NC(=O)c3ccc(CN4CCOCC4)cc3)c2C)cc1	-1	0	-2	-3	19963*	2
COc1ccccc1N1CCN(C(=O)CSc2nc(C)c(C)c(=O)[nH]2)CC1	-4	0	0	1	4485	-1
CCN1C(=O)CC(c2ccco2)Sc2ccccc21 (stereo not drawn)	-8	i	-2	-4	17133*	-3
CCOC(=O)c1cc2occc2n1Cc1ccc(F)cc1	0	i	18	-5	2620	0
CCOC(=O)C1CCN(C(=O)CN(c2ccc3c(c2)OCCO3)S(C)(=O)=O)CC1	0	0	-10	-10	22882*	-1
CCOC(=O)C1=CCN(S(=O)(=O)c2ccc(C)cc2)C1c1cccc(C)c1 (stereo not drawn)	-8	x	x	-3	6540	0
CC1CCCCN1S(=O)(=O)c1ccc(NC(=O)CSc2nnnn2C)cc1 (stereo not drawn)	1	-2	4	0	21890*	u
CCCn1c(N)c(Sc2ccccc2)c(=O)n(CCC)c1=O	-1	i	11	-1	19729*	-1
O=C(c1ccc(Cl)cc1Cl)c1ncc(C(F)(F)F)cc1Cl	0	0	0	-3	11676	-1
CCOC(=O)c1cccc(NS(=O)(=O)c2c(C)[nH]c(C)c2C(=O)N2CCCC2)c1	-5	0	8	-1	5756	1
CC1=C(C(=O)N(C)C)CC(CC(=O)NCCCCc2ccccc2)C(=O)N1Cc1ccccc1 (stereo not drawn)	-9	0	x	-7	3732	-1
Cc1ccc(C(=O)O)cc1S(=O)(=O)N1CCOCC1	-3	-1	0	-1	16552*	-2
CC(C)[C@H](NC(=O)c1ccccc1)C(=O)OCC(=O)c1ccc2c(c1)NC(=O)CO2	0	-11	2	-1	23418*	-1
Cc1ccc(NC(=O)c2cc(-n3cnnc3)ccc2Cl)cc1	-2	-14	-5	-1	16625*	-1
Cc1cc2oc(=O)cc(CN3CCN(C/C=C/c4ccccc4)CC3)c2cc1O	-9	0	9	-3	23462*	-4
NCCc1nnc(SCC(N)=O)o1	2	-1	-7	-9	10327	-1

High-throughput results: PubChem BioAssay, several laboratories
